CtBP-E1A inh: inhibitors of CtBP/E1A interaction. AlphaScreen GST-E1A/His-CtBP binding, 1536-well; hits give low values. activity change, % (no concentration beside the values). 0.49% of 340,000 active; in the data active means activity change below about -65%; inconclusive means mostly about -30% to -63%
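GST-E1A and His-tagged CtBP (125 nM each as 5X stock) were preincubated with pin-transferred compound for 2 h at 37 °C in the dark, then glutathione donor and nickel acceptor beads were added for 1 h before AlphaScreen reading.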
TDP1 block: blocks human tyrosyl-DNA phosphodiesterase 1. Q9NUW8. Potency, µM (doses to about 130 µM), most hits filed as inhibitors. 0.28% of 350,000 active. recombinant TDP1, AlphaScreen DNA substrate cleavage; further: nearly all actives have a fitted effect of over 40% in size
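E. coli-derived human Tdp1, 1 nM final. Cpd preinc 15 min RT; substrate 15 nM final, 5 min RT; AS bead mix 10 ug/ml final, 10 min RT. Signal loss = tyrosine-FITC cleavage. No-enzyme wells = max signal.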
Six1-Eya2 blk: blocks human Six1 binding to Eya2 | Q15475+O00167 | AlphaScreen GST-Six1/His-Eya2 binding, biochemical; hits give low values | activity change, % (no concentration beside the values) | 0.56% of 360,000 active | AID 651725; in the data active means activity change below about -65%; inconclusive means mostly about -30% to -63%
Target sequence (O00167 whole entry, looked up): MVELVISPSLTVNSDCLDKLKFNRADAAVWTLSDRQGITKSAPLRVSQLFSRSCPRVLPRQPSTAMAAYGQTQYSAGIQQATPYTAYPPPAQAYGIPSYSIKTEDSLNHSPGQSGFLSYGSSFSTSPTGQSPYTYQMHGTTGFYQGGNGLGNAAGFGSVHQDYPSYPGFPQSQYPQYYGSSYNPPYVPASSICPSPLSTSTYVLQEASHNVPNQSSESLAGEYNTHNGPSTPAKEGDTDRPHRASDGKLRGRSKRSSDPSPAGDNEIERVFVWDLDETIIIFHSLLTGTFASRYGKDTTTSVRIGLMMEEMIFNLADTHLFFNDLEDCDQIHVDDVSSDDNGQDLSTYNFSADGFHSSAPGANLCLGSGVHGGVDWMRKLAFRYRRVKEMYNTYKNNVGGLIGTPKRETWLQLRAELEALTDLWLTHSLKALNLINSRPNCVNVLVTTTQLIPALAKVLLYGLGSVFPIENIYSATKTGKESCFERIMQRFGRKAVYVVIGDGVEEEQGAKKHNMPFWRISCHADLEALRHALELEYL
Target sequence (Q15475 whole entry, looked up): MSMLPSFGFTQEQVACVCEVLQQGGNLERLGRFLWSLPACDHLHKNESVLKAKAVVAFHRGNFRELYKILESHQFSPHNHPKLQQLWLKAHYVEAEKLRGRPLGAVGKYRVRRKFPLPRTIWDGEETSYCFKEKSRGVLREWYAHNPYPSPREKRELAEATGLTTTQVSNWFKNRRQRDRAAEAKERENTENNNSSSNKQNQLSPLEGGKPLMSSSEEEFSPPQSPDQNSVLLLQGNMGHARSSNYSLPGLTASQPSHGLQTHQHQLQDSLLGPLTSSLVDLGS
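Compounds are tested against tagged Six1 and Eya2 proteins bridged by glutathione donor and nickel acceptor beads; after a one-hour incubation at 37 °C without light, AlphaScreen emission is recorded.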
IL-1B inflam inh: inflammasome signaling inhibition, IL-1 beta readout. THP-1 LPS/ATP IL-1B secretion, AlphaLISA, 16 h; hits give low values. activity change, % at 57.5 µM. 4.7% of 360,000 active. AID 743279; in the data active means activity change below about -50%; inconclusive means mostly about -30% to -49%
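Secreted IL-1B measured by AlphaLISA bead assay after 16 h compound exposure of THP-1 cells; compounds (final up to 57.5 uM) added 1 h before LPS (250 ng/mL) and ATP (1.25 mM) stimulation; lower signal means less secretion.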
TDP1 cell noCPT: qHTS for Inhibitors of human tyrosyl-DNA phosphodiesterase 1 (TDP1): qHTS in cells in absence of CPT; Potency, µM (titrated, usually from 46.2 µM), hits mostly inhibitors; AID 686978, 2013; 15% of 420,000 active; DT40 Tdp1-/- hTDP1 cells, no CPT, ATP luminescence, 48 h; further: nearly all actives have a fitted effect of over 55% in size
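Readout: luminescence from CellTiter-Glo after 30 min in the dark at RT. Cells: DT40 Tdp1-/- with stable hTDP1, 400/well. Exposure: compounds alone, ≥48 hr, 37 °C.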
DT40 TDP1 CPT: DT40-hTDP1 cell growth loss with CPT; AID 686979; Potency, µM (series often up to 46.2 µM), hits mostly inhibitors; chicken DT40 Tdp1-/-;hTDP1 cells + 20 nM CPT, ATP luminescence, 48 h; 12% of 420,000 active; further: nearly all actives have a fitted effect of over 55% in size
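Chicken DT40 Tdp1-/- cells stably complemented with human TDP1 were seeded at 400 cells/well in medium containing 20 nM camptothecin, exposed to pin-transferred compounds, and grown at 37 °C for at least 48 hr. Viability was read as ATP luminescence.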
Numbers stand for hits; - = inactive; ? = inconclusive; . = no result shown; [ ] = another dose, or the depositor's remark. An excerpt weighted towards active compounds, which were near 18% of everything screened. Unless noted, the call rests on the fitted dose curve; in most records, active means well fitted curve in the direction sought with a large enough effect; inconclusive means small, poorly fitted or top-dose-only effect, or another doubt; inactive means no such curve, though single readings can be large; an effect the other way counts as inactive or inconclusive.

SMILES	CtBP-E1A inh	TDP1 block	Six1-Eya2 blk	IL-1B inflam inh	TDP1 cell noCPT	DT40 TDP1 CPT
CCCN(C(=O)c1ccc(N2CCCC2=O)cc1)C1CCS(=O)(=O)C1 (stereo not given)	-	-	-	-	-	-
COc1ccc(CN2CCN(C(=O)c3ccco3)CC2)c(OC)c1OC	-	.	-	-	-	-
CC(=O)C1C(=O)c2c(cccc2[N+](=O)[O-])C1=Nc1ccc(S(N)(=O)=O)cc1 (stereo not given)	-	-	-	-	?	18.4µM
CCOC(=O)c1cccc(NC(=O)NC(C)c2c(-n3cccc3)sc3c2CCN(C)C3)c1 (stereo not given)	.	-	.	.	16.4µM	14.6µM
Cc1cccc(OCc2nnc(N)s2)c1C	-	-	-	-	-	-
Cc1[nH]c2ccccc2c1C(c1ccccn1)N1CCCC1 (stereo not given)	-	-	-	-	16.4µM	?
COc1cccc(NC(=O)C2CCN(c3nc4ccccc4nc3C(F)(F)F)CC2)c1	.	-	.	.	15µM	23µM
COc1nc(N/N=C/c2ccc(-c3cccc([N+](=O)[O-])c3)o2)nc(N2CCOCC2)n1	.	-	.	.	.	.
COc1ccc(NC(=O)C2(C)Cc3c(-c4cccc(NC(C)=O)c4)ccnc3O2)cn1 (stereo not given)	-	.	-	-	1.5µM	0.73µM
Cc1cc(C(C)(C)C)oc1C(=O)N(CC(=O)NC1CCCC1)c1cccc(C(F)(F)F)c1	-	-	-	-	?	18µM
O=C(NCCc1cccs1)C1CC(c2cccc([N+](=O)[O-])c2)=NO1 (stereo not given)	-	-	-	-	-	-
CCCCN(Cc1cc2cc(OC)ccc2[nH]c1=O)S(=O)(=O)c1ccc(C)cc1	-	.	-	-	7.3µM	10µM
O=C1C=C(c2c(O)ccc3ccccc23)c2ccccc2C1=O	-	.	-	-116.8	1.16µM	1.16µM
CCOC(=O)CN(C(=O)COc1nc(-c2ccccc2)cc(C)c1C#N)c1ccccc1	-	-	-	-	?	-
CCCCN1CC(c2nc3ccccc3n2CCCCOc2cc(C)cc(C)c2)CC1=O (stereo not given)	.	-	.	.	7.3µM	12µM
Fc1ccc(NC(=S)NCc2cccnc2)cc1	-	-	-	-	-	-
O=C(CSc1ccccc1)NCC(c1ccco1)N1CCCCC1 (stereo not given)	-	-	-	-	-	-
C[C@H](NC(=O)c1nc[nH]c1C(=O)N[C@@H](Cc1ccccc1)C(=O)OCc1ccccc1)C(=O)OC(C)(C)C	-	.	-	-	-	?
CCc1ccc(Sc2cc(C(=O)NCc3cccc(OC)c3)c3ccccc3n2)cc1	.	-	.	.	?	16.4µM
COC(=O)c1cc2oc(C)cc2n1Cc1c(C)cc(C)cc1C	.	-	.	.	-	-
CCOC(=O)N/N=C(C)/C=C/c1ccccc1	-	-	-	-	0.082µM	0.37µM
CCOc1ccccc1C(=O)N(Cc1ccc(N(C)C)cc1)Cc1ccco1	.	-	.	.	16µM	?
COc1ccc(CCC(=O)NCc2nc3cccnc3n2Cc2ccc(OC)cc2)cc1	.	-	.	.	-	-
CCCCCCc1cc2cc(C(=O)NC)c(=N)oc2cc1O	-	-	-	-	20.6µM	?
CCOC(=O)c1c(C)[nH]c(C)c1C(=O)COC(=O)c1ccccc1O	-	-	-	-	?	?
SMILES	CtBP-E1A inh	TDP1 block	Six1-Eya2 blk	IL-1B inflam inh	TDP1 cell noCPT	DT40 TDP1 CPT
CCc1ccc(N2C(=O)Nc3ccc(Br)cc3C2(O)C(=O)NCCN(C)C)cc1 (stereo not given)	-	.	-	-	-	-
COc1ccccc1CNC(=O)[C@H](C)NC(=O)C1CCN(C(=O)[C@H](CCSC)NC(=O)OC(C)(C)C)CC1	-	.	-	-	-	-
COc1ccc(NC(=O)CCC2COc3ccccc3O2)c(OC)c1 (stereo not given)	-	-	-	-	?	-
COc1ccccc1NC(=O)C1CCN(c2ncnc3c2nc2n3CCCCC2)CC1	-	-	-	?	18µM	23µM
CCOC(=O)N(C)c1c(CC)nc2c(OCc3ccccc3C)cccn12	-	.	-	-	15µM	?
CS(=O)(=O)Nc1cccc(NC(=O)c2ccc(-n3ccnc3)c3ccoc23)c1	?	.	?	-	14.6µM	13µM
CCOC(=O)c1scc(-c2ccc(C)cc2)c1S(=O)(=O)Nc1cc(Cl)ccc1OC	.	-	.	.	3.3µM	5.8µM
COc1ccc(CCNC(=O)c2cc3cc(Cl)ccc3nc2N)cc1OC	-	.	-	-	8.2µM	13µM
C[C@@H]1COC(=O)O1	.	-	.	.	.	.
CCOC(=O)c1cc(C)n(Cc2cccc(OC)c2OC)c1C	-	-	-	-	?	?
CCCC(=O)Nc1ccc2c(c1)C(=O)NC2=O	-	-	-	-	-	-
COc1ccc(C(O)c2nc(-c3cccc(C(F)(F)F)c3)cs2)cc1 (stereo not given)	-	.	-	-	?	21µM
CC(C)CCNC(=O)c1ccc2c(c1)N(Cc1ccccc1F)C(=O)c1ccccc1S2=O (stereo not given)	.	-	.	.	21µM	?
CC(OC(=O)c1ccco1)C(=O)Nc1nc(-c2ccccc2)cs1 (stereo not given)	-	-	-	-	16µM	?
C/C(O)=c1/ccc2cccc3nc(C)nc1c23	-	-	-	-52.7	?	?
CCCN1CCN(CCCNC(=S)Nc2ccc(F)cc2)CC1	-	-	-	-	-	-
Cc1ccc(OCc2nc(-c3ccc(C(=O)N4CCN(c5cccc(C(F)(F)F)c5)CC4)cc3)oc2C)cc1	.	-	.	.	?	16.4µM
O=c1[nH]cc(S(=O)(=O)N2CCN(c3cccc(C(F)(F)F)c3)CC2)c(=O)[nH]1	-	-	-	-	-	-
Cc1ccc(OCC(=O)N(C)CC(=O)NCc2ccco2)c(Br)c1	-	32µM	-	-	-	-
O=C(CCNS(=O)(=O)c1cccs1)Nc1ccccc1F	-	-	-	-	-	-
COc1ccc2nc(C)cc(SCC(=O)N/N=C/c3ccccc3)c2c1	-	-	?	-97.8	?	-
CCOc1ccccc1N(CC(=O)OC)S(=O)(=O)c1ccccc1	-	-	-	-	-	-
COc1cccc(CNC(=O)c2cccnc2Sc2ccccc2)c1	-	-	-	?	-	-
COc1ccc([C@H]2C[C@@H](O)[C@H](n3cc(-c4ccc(F)cc4)nn3)CN2CC2CCCCC2)cc1	-	.	-	-	6.5µM	?

Compound activity (PubChem)
